Results filed as inconclusive are left out. Entries that show only a call come without a potency. The source made the active and inactive calls. The call rests on the fitted dose curve.
These molecules were tested against Acetylcholinesterase (Homo sapiens) (UniProt P22303) (assay: Acetylcholinesterase (AChE) small molecule antagonists: fluorescence cell-based qHTS assay (AID 1347398; further: nearly all actives have a fitted effect of over 50% in size; further: potency means the concentration at half of the fitted maximal effect)). Conditions: SH-SY5Y cells; Potency: AChE activity; outcome: AChE activity; series mostly up to 115 µM.
Acetylcholinesterase (Homo sapiens), sequence (P22303 whole entry, looked up): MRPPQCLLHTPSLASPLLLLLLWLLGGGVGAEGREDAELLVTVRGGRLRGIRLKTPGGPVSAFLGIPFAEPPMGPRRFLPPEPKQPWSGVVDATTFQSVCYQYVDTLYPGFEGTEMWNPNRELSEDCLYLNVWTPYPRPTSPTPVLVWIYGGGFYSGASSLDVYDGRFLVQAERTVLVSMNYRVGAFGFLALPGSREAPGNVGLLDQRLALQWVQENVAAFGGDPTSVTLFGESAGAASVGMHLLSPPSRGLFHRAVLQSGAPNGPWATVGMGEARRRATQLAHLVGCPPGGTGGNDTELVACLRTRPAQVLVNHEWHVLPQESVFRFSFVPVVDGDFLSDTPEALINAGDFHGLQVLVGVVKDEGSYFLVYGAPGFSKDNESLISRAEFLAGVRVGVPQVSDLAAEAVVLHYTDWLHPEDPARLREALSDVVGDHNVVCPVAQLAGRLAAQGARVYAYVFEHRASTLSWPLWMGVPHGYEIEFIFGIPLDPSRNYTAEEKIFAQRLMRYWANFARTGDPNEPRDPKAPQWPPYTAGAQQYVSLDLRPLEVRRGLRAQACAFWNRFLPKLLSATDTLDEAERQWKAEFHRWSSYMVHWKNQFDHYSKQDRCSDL
Outline: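 Cellular AChE inhibition: SH-SY5Y cells treated with test chemical for 30 min at 37 C, then acetylthiocholine hydrolysis followed over 40 min at room temperature via thiocholine-reactive Thiolite Green fluorescence (490/520 nm).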
In the case of `O=Cc1ccccc1S(=O)(=O)O`, the Potency is reported as “inactive”.
`CC1(C)COCN1` was tested, and the Potency was “inactive”.
`NCc1cccc(CN)c1` was tested, and the Potency was “inactive”.
With `N#CCc1ccc(Cl)cc1Cl` the Potency was “inactive”.
With `CCN(CC)c1ccc(C=O)c(O)c1` the Potency was 35.6 µM (active).
For `CCCC(CCC)(C(=O)OCC)C(=O)OCC`, the Potency was “inactive”.
In the case of `Cc1cc(C)c(C(=O)O)c(C)c1`, the Potency is reported as “inactive”.
With `C[C@H]1O[C@H](O[C@H]2[C@H](O)[C@@H](O)[C@@H](O[C@H]3[C@H](O)[C@@H](O)[C@H](O)O[C@@H]3CO)O[C@@H]2CO)[C@H](O)[C@@H](O)[C@@H]1N[C@H]1C=C(CO)[C@@H](O)[C@H](O)[C@H]1O` the Potency was “inactive”.
In the case of `CCC(C)(C)C1CCC(O)CC1` (stereo not given), the Potency is reported as “inactive”.
With `CCCCCCC(=O)O` the Potency was “inactive”.
In the case of `CCCCC(CC)COCCCN` (stereo not given), the Potency is reported as “inactive”.
For `Fc1ccccc1-c1ccccc1`, the Potency was “inactive”.
In the case of `Cc1ccc2c(ccc3ccccc32)c1`, the Potency is reported as “inactive”.
In the case of `Cc1cc(C2CCCCC2)n(O)c(=O)c1`, the Potency is reported as “inactive”.
`NC(=O)Cc1cccc2ccccc12` was tested, and the Potency was “inactive”.
With `CCCCCC1CCC(=O)O1` (stereo not given) the Potency was “inactive”.
For `CC(C)(Oc1ccc(C2CC2(Cl)Cl)cc1)C(=O)O` (stereo not given), the Potency was “inactive”.
`CC/C=C\CCCCCO` was tested, and the Potency was “inactive”.
For `CCCCN=C(N)N=C(N)N`, the Potency was “inactive”.
In the case of `O=C(O)c1[nH]n(-c2ccc(S(=O)(=O)O)cc2)c(=O)c1N=Nc1ccc(S(=O)(=O)O)cc1`, the Potency is reported as “inactive”.
For `C#CC(C)(O)CC(C)C` (stereo not given), the Potency was “inactive”.
In the case of `O=C(O)c1ccccc1C(=O)O`, the Potency is reported as “inactive”.
`CC(C)Oc1ccc2c(=O)c(-c3ccccc3)coc2c1` was tested, and the Potency was “inactive”.
`CCCCCCCCCCCCCCCCCCOCCO` was tested, and the activity change, negative = inhibition was -1.79% [at 23.8 µM] (inactive).
With `COc1ccc(Cl)cc1C(=O)NCCc1ccc(S(=O)(=O)NC(=O)NC2CCCCC2)cc1` the Potency was “inactive”.
`CC1(C)OC[C@@H]2O[C@@]3(C(=O)O)OC(C)(C)O[C@H]3[C@@H]2O1` was tested, and the Potency was “inactive”.
With `CCC(CO)(CO)CO` the Potency was “inactive”.
In the case of `CC[C@@H]([C@H](C)O)n1ncn(-c2ccc(N3CCN(c4ccc(OC[C@@H]5CO[C@@](Cn6cncn6)(c6ccc(F)cc6F)C5)cc4)CC3)cc2)c1=O`, the Potency is reported as “inactive”.
With `Cc1ccc(S(=O)(=O)NCl)cc1` the Potency was “inactive”.
`O=C(O)CCCC[P+](c1ccccc1)(c1ccccc1)c1ccccc1` was tested, and the Potency was “inactive”.
With `C=Cc1ccc(O)c(OC)c1` the Potency was “inactive”.
`CCO[Si](C)(CCCOCC1CO1)OCC` (stereo not given) was tested, and the Potency was “inactive”.
With `C[C@]12CCC(=O)C=C1CC[C@H]1[C@@H]3CC[C@](O)(C(=O)CO)[C@@]3(C)C[C@H](O)[C@@]12F` the Potency was “inactive”.
With `COC(=O)CCCC(=O)O` the Potency was “inactive”.
`CCCCCCCCCCCCCBr` was tested, and the Potency was “inactive”.
`CC(C)c1cc2c(cc1S(=O)(=O)O)[C@@]1(C)CCC[C@@](C)(C(=O)O)[C@@H]1CC2` was tested, and the Potency was “inactive”.
For `O=C(c1ccc(O)c(O)c1)c1ccc(O)cc1O`, the Potency was “inactive”.
With `C[C@]12CC[C@@H]3c4ccc(O)cc4CC[C@H]3[C@@H]1CC[C@H]2O` the Potency was “inactive”.
For `CC(C)c1cc(C(C)C)cc(C(C)C)c1`, the Potency was “inactive”.
For `NC(=O)c1ccc([N+](=O)[O-])cc1Cl`, the Potency was “inactive”.

Each molecule was assayed against Acetylcholinesterase (Homo sapiens) (UniProt P22303) (assay: Acetylcholinesterase (AChE) small molecule antagonists: enzyme-based qHTS assay with human liver microsomes (AID 1347399; further: nearly all actives have a fitted effect of over 60% in size)). Conditions: Potency: qHTS inhibition; outcome: qHTS inhibition; series mostly up to 115 µM.
Outline: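 Recombinant human AChE (50 mU/mL in the enzyme mix) and human liver microsomes (0.25 mg/mL final) were preincubated with compound and NADPH (0.25 mg/mL final) for 30 min at 37 C. Acetylthiocholine/DTNB was then added; thiocholine was read colorimetrically after 10 min at room temperature.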
For `O=Cc1ccccc1S(=O)(=O)O`, the Potency was “inactive”.
`CC1(C)COCN1` was tested, and the Potency was “inactive”.
With `NCc1cccc(CN)c1` the Potency was “inactive”.
For `N#CCc1ccc(Cl)cc1Cl`, the Potency was “inactive”.
For `CCN(CC)c1ccc(C=O)c(O)c1`, the Potency was “inactive”.
For `CCCC(CCC)(C(=O)OCC)C(=O)OCC`, the Potency was “inactive”.
In the case of `Cc1cc(C)c(C(=O)O)c(C)c1`, the Potency is reported as “inactive”.
With `C[C@H]1O[C@H](O[C@H]2[C@H](O)[C@@H](O)[C@@H](O[C@H]3[C@H](O)[C@@H](O)[C@H](O)O[C@@H]3CO)O[C@@H]2CO)[C@H](O)[C@@H](O)[C@@H]1N[C@H]1C=C(CO)[C@@H](O)[C@H](O)[C@H]1O` the Potency was “inactive”.
For `CCC(C)(C)C1CCC(O)CC1` (stereo not given), the Potency was “inactive”.
With `CCCCCCC(=O)O` the Potency was “inactive”.
With `CCCCC(CC)COCCCN` (stereo not given) the Potency was “inactive”.
With `Fc1ccccc1-c1ccccc1` the Potency was “inactive”.
`Cc1ccc2c(ccc3ccccc32)c1` was tested, and the Potency was “inactive”.
For `Cc1cc(C2CCCCC2)n(O)c(=O)c1`, the Potency was “inactive”.
For `NC(=O)Cc1cccc2ccccc12`, the Potency was “inactive”.
In the case of `CCCCCC1CCC(=O)O1` (stereo not given), the Potency is reported as “inactive”.
For `CC(C)(Oc1ccc(C2CC2(Cl)Cl)cc1)C(=O)O` (stereo not given), the Potency was “inactive”.
`CC/C=C\CCCCCO` was tested, and the Potency was “inactive”.
In the case of `CCCCN=C(N)N=C(N)N`, the Potency is reported as “inactive”.
With `O=C(O)c1[nH]n(-c2ccc(S(=O)(=O)O)cc2)c(=O)c1N=Nc1ccc(S(=O)(=O)O)cc1` the Potency was “inactive”.
`C#CC(C)(O)CC(C)C` (stereo not given) was tested, and the Potency was “inactive”.
`O=C(O)c1ccccc1C(=O)O` was tested, and the Potency was “inactive”.
With `CC(C)Oc1ccc2c(=O)c(-c3ccccc3)coc2c1` the Potency was “inactive”.
With `CCCCCCCCCCCCCCCCCCOCCO` the activity change, negative = inhibition was 0.112% [at 23.6 µM] (inactive).
With `COc1ccc(Cl)cc1C(=O)NCCc1ccc(S(=O)(=O)NC(=O)NC2CCCCC2)cc1` the Potency was “inactive”.
`CC1(C)OC[C@@H]2O[C@@]3(C(=O)O)OC(C)(C)O[C@H]3[C@@H]2O1` was tested, and the Potency was “inactive”.
In the case of `CCC(CO)(CO)CO`, the Potency is reported as “inactive”.
In the case of `CC[C@@H]([C@H](C)O)n1ncn(-c2ccc(N3CCN(c4ccc(OC[C@@H]5CO[C@@](Cn6cncn6)(c6ccc(F)cc6F)C5)cc4)CC3)cc2)c1=O`, the Potency is reported as “inactive”.
`Cc1ccc(S(=O)(=O)NCl)cc1` was tested, and the Potency was “inactive”.
For `O=C(O)CCCC[P+](c1ccccc1)(c1ccccc1)c1ccccc1`, the Potency was “inactive”.
With `C=Cc1ccc(O)c(OC)c1` the Potency was “inactive”.
With `CCO[Si](C)(CCCOCC1CO1)OCC` (stereo not given) the Potency was “inactive”.
For `C[C@]12CCC(=O)C=C1CC[C@H]1[C@@H]3CC[C@](O)(C(=O)CO)[C@@]3(C)C[C@H](O)[C@@]12F`, the Potency was “inactive”.
For `COC(=O)CCCC(=O)O`, the Potency was “inactive”.
`CCCCCCCCCCCCCBr` was tested, and the Potency was “inactive”.
For `CC(C)c1cc2c(cc1S(=O)(=O)O)[C@@]1(C)CCC[C@@](C)(C(=O)O)[C@@H]1CC2`, the Potency was “inactive”.
For `O=C(c1ccc(O)c(O)c1)c1ccc(O)cc1O`, the Potency was “inactive”.
For `C[C@]12CC[C@@H]3c4ccc(O)cc4CC[C@H]3[C@@H]1CC[C@H]2O`, the Potency was “inactive”.
In the case of `CC(C)c1cc(C(C)C)cc(C(C)C)c1`, the Potency is reported as “inactive”.
For `NC(=O)c1ccc([N+](=O)[O-])cc1Cl`, the Potency was “inactive”.
